Experimental data reported in PubChem BioAssay AID1259422 (The Scripps Research Institute Molecular Screening Center, 2018).
Several values for one entry are separate records, joined by “and”; a condition that tells them apart may be missing. Equal values may be shown once. About 9,300 (1.5%) of roughly 640,000 compounds were called active. The sample holds actives, similar compounds and a random draw of the others, so the mix is not that of the screen. Cut-off read from the data, not from the text of the source: active = inhibition above about 32%; inactive = the rest.

test: TEAD-YAP interaction inhibition, primary screen, TEAD-YAP interaction inhibitor project, luminescence, HEK-TIYL cells (AID 1259422); conditions: TEAD-Gal4/YAP UAS-luciferase luminescence, at 9.12 µM, stronger effect = higher value;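 note: 0% = median of test compound wells and 100% = reference inhibitor wells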

| SMILES | inhibition |
| --- | --- |
| NC1=NC(=O)/C(=C\c2ccc3c(c2)OCO3)S1 | 46.8% (active) |
| COc1ccc(CCNC(=O)CCn2c(SCc3cccc(Cl)c3)nc3ccccc3c2=O)cc1OC | -6.64% (inactive) |
| CN(C)CCCn1c(-c2ccc(Cl)cc2)csc1=Nc1ccccc1 | 5.26% (inactive) |
| COc1ccc2oc(=O)c(S(=O)(=O)c3ccc(C)cc3)cc2c1 | 7.59% (inactive) |
| Cc1ccnc(NC(c2ccccc2Cl)c2ccc3cccnc3c2O)c1 (stereo not given) | 77.9% (active) |
| c1ccc(-n2cnc3c(NCc4nc5ccccc5[nH]4)nc(Nc4nccc5ccccc45)nc32)cc1 | 7.74% (inactive) |
| CC(C)(C)NCC(O)COc1c(Br)ccc2c1sc1nc3n(c(=O)c12)CCCCC3 (stereo not given) | -32.7% (inactive) |
| Cc1noc(C)c1NC(=O)N1CCC2(CC1)OCc1ccccc1O2 | -5.79% (inactive) |
| C=CCNc1c(C)c(C)nc2cc(-c3ccc(OC)c(OC)c3)nn12 | -14.7% (inactive) |
| Cc1nn(CC(=O)NCc2ccccn2)c(=O)c2ccccc12 | -1.32% (inactive) |
| COc1cc(C(=O)NC(=S)Nc2ccccc2O)cc(OC)c1OC | 12% (inactive) |
| COc1cc(Nc2nc(Nc3cc(OC)c(OC)c(OC)c3)c3[nH]cnc3n2)cc(OC)c1OC | 8.81% (inactive) |
| Cc1cnnn1-c1ccc(Nc2nccc(-c3cc(C#N)cc(N4CCOCC4)c3)n2)cc1 | 1.73% (inactive) |
| O=C(c1cc(-c2ccccc2Cl)on1)N1CCCCC1 | 0.6% (inactive) |
| Cc1cc(C(=O)NC(C)c2ccccc2)c2ccccc2n1 (stereo not given) | 5.1% (inactive) |
| Cc1ccc2nc(NCCOCCO)c(/C=C3\SC(=S)N(C(C)C)C3=O)c(=O)n2c1 | -4.15% (inactive) |
| CCc1cccc2sc(N(Cc3ccccn3)C(=O)CSCc3ccccc3)nc12 | 2.11% (inactive) |
| Oc1c(C(c2cccnc2)N2CCOCC2)ccc2cccnc12 (stereo not given) | 29% (inactive) |
| COc1ccc(-c2nc3ccccc3n2Cc2ccccc2)cc1OC | -0.42% (inactive) |
| CNC(=O)c1ccccc1Nc1cc(NC(=O)Cc2ccc(F)c(F)c2)ncc1C(F)(F)F | 65.4% (active) |

| SMILES | inhibition |
| --- | --- |
| CC(=O)/C(C(=N)N1CCN(c2cccc(Cl)c2)CC1)=C(/C)O | -6.64% (inactive) |
| Cc1[nH]ncc1-c1ccc2nc(NC(=O)C3COc4ccccc4C3)sc2c1 (stereo not given) | 60.2% (active) |
| CCCNC(=O)Cn1c(=O)oc2cc(Cl)ccc21 | 1.41% (inactive) |
| Cc1cc(Nc2nc3ccccc3n3nnnc23)n(-c2ccc([N+](=O)[O-])cc2)n1 | 29.3% (inactive) |
| c1ccc(OCCNc2cc(-c3ccccc3)ncn2)cc1 | -25.8% (inactive) |
| COc1ccc(Cl)cc1NC(=O)CC1C(=O)NCCN1C(=S)Nc1ccccc1 (stereo not given) | 2.46% (inactive) |
| CCCCCCOc1cccc(NC(=O)Cn2c(-c3nonc3N)nc3ccccc32)c1 | 10.4% (inactive) |
| CC(C)(C)NC(=O)c1cccc(S(=O)(=O)N2CCN(c3ccc(F)cc3)CC2)c1 | 3.68% (inactive) |
| CC1=C(C#N)C(c2ccc3c(c2)OCO3)C2=C(CC(C)(C)CC2=O)N1 (stereo not given) | 10.8% (inactive) |
| CCN(CC)C(=O)C1CCCN(c2nc(Nc3ccc(NC(C)=O)cc3)c3ncn(-c4ccsc4)c3n2)C1 (stereo not given) | 24.3% (inactive) |
| CCC(C)N1C(=O)C2C(C(=O)Nc3ccc(F)c(Cl)c3)C3C=CC2(O3)C1C(=O)NC1CCCC(C)C1C (stereo not given) | -20.7% (inactive) |
| Cc1ccc(C(C)C)c(OC(=O)c2cc(-c3ccc(Cl)cc3)nc3ccc(C)cc23)c1 | -8.87% (inactive) |
| CCCCNc1ncnc2c1[nH]c1ccc(F)cc12 | 42.6% (active) |
| COc1cccc(/C=N/NC(=O)C(=O)Nc2cccc3ccccc23)c1O | 65.7% (active) |
| CCOC(=O)C1=C(C)NC2=C(C(=O)CC(C)(C)C2)C1c1cccs1 (stereo not given) | 7.66% (inactive) |
| CCCn1c(=S)[nH]c2cc(C(=O)NCCN(CC)CC)ccc2c1=O | 12.2% (inactive) |
| Cc1csc(C(C#N)C(=O)COC(=O)c2sc3cc(F)ccc3c2Cl)n1 (stereo not given) | -0.66% (inactive) |
| CC1CCN(c2cc(NCC(=O)O)c3c4c(onc24)-c2ccccc2C3=O)CC1 | 64% (active) |
| O=c1c2nccnc2[nH]c(=S)n1CCc1ccccc1 | 32.2% (active) |
| CCc1nnc2sc(-c3ccc(NC(=O)COc4ccccc4[N+](=O)[O-])cc3)nn12 | 1.75% (inactive) |

| SMILES | inhibition |
| --- | --- |
| CS(=O)(=O)N(CC(=O)NCCC1=CCCCC1)c1ccc(OCc2ccccc2)cc1 | 5.23% (inactive) |
| O=C(Nc1cccnc1Cl)c1cc2nc3c(c(C(F)(F)F)n2n1)CCc1ccccc1-3 | 5.92% (inactive) |
| CCOc1ccc(NC(=O)C2=C(C)NC(=O)NC2c2ccc(Cl)cc2)cc1 (stereo not given) | 11% (inactive) |
| O=C(Nc1cccc2c1C(=O)c1ccccc1C2=O)c1ccc(F)cc1 | -2.6% (inactive) |
| Nc1c(C(=O)O)cnn1-c1ccccc1 | 35.4% (active) |
| CCOc1cccc2sc(N3CCOCC3)nc12 | -1.73% (inactive) |
| C/C(=N\NC(=O)c1ccccc1I)c1ccc(O)cc1 | -8.63% (inactive) |
| Cc1ncc(-c2ccc(F)cc2)c(C2CCCN(CCO)C2)n1 (stereo not given) | -9.4% (inactive) |
| Cc1cc(C)nc(/N=C(\N)Nc2ccc(Br)cc2)n1 | 1.37% (inactive) and -0.43% (inactive) |
| O=C(Nc1nc(-c2ccc(F)cc2)cs1)c1cc([N+](=O)[O-])ccc1Cl | 42% (active) |
| Oc1ccc(-c2nc(-c3ccccc3Cl)no2)cc1 | 64.7% (active) |
| O=C(Cn1cc([N+](=O)[O-])cn1)Nc1ccc(-c2noc(-c3ccccc3F)n2)cc1 | -22% (inactive) |
| O=C1CCCN1CCCNc1nc(Nc2ccccc2)c2ncn(-c3ccsc3)c2n1 | 8.67% (inactive) |
| COc1ccc(-n2nc(C(=O)N3CCN(C)CC3)c3ccccc3c2=O)c(OC)c1 | 3.03% (inactive) |
| Cc1ccc2c(c1)CN(CCC(=O)NCC(C)(C)CO)CC(C)O2 (stereo not given) | 5.33% (inactive) |
| CCOC(=O)c1ccccc1NC(=O)/C=C/c1ccc(OC)cc1 | 4.72% (inactive) |
| COC(=O)C1C(=O)NC(SCC(=O)Nc2ccc(OC)cc2)=C(C#N)C1c1ccc(C)cc1 (stereo not given) | -9.22% (inactive) |
| CCOC(=O)c1cnc2c(C)c(C)ccc2c1NCCCN(C)C | 81.7% (active) |
| O=C(c1cccc(Cl)c1)N1CCN(c2ccc([N+](=O)[O-])c(N3CCOCC3)c2)CC1 | 13.5% (inactive) |
| CCOC(=O)c1ccc(NC(=O)N2CCN(c3nc(-c4ccccc4)cs3)CC2)cc1 | -7.79% (inactive) |
